In the library only some 4.4% were active in any assay of this set; here they are far more common.
TRHR enhancer = TRH receptor (human) allosteric enhancement; P34981; TRHR cells, fluo-8 calcium fluorescence, EC20 TRH enhancement; enhancement, % at 2 µM; hit rate 0.66% among 360,000; AID 493056; in the data active = enhancement above about 30%; note: 0% is about no effect
Target sequence (P34981 whole entry, looked up): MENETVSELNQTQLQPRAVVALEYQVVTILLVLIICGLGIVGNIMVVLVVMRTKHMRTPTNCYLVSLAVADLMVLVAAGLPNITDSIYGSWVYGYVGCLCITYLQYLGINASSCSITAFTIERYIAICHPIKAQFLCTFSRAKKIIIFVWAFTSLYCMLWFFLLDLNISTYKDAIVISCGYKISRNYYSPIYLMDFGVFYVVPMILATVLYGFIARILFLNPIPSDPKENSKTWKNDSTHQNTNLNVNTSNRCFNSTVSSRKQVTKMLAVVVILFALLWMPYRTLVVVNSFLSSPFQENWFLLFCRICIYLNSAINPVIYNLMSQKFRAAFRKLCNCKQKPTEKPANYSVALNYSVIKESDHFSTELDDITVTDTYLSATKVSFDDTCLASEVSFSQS
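Enhancer read-out: after compound pinning and an initial kinetic agonist-mode read, an EC20 of TRH (10 nM final) was injected and fluo-8 calcium signal (Ex 480/Em 530) followed at 1 s/cycle for 100 cycles in TRHR-expressing cells.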
D1 potentiator = potentiators of human D1 dopamine receptor; P21728; HEK293 TREx D1 cells, calcium flux, dopamine EC20 potentiation; potentiation, % at 10 µM; hit rate 0.036% among 360,000; AID 504651; in the data active = potentiation above about 30%; note: 0% is about no effect
USP1 inh = USP1/UAF1 (human) deubiquitinase inhibition; recombinant USP1/UAF1, Ub-Rhodamine cleavage fluorescence; Potency, µM (series often up to 57.1 µM), inactives show at the highest dose activity change, negative = inhibition, actives largely listed as inhibitors; hit rate 0.23% among 390,000; active = well fitted inhibition curve with a large enough effect; inconclusive = small, poorly fitted or top-dose-only effect; inactive = no such curve, though single readings can be large or run the other way; note: potency is the fitted concentration of half-maximal effect; % is set by controls: 0 for no effect and ±100 for the full control effect; nearly all actives have a fitted effect of over 60% in size
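USP1/UAF1 complex at 1 nM was preincubated with compound for 15 min at room temperature, then Ub-Rho substrate (150nM final) was added. Fluorescence (480/540 nm) was read kinetically, 6 reads every 60 seconds.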
D1 antagonist = human D1 dopamine receptor antagonism; AID 504652; HEK293 TREx D1 cells, calcium flux, dopamine EC80; active compounds read low; activity change, negative = inhibition, % at 10 µM; hit rate 3.2% among 360,000; P21728; in the data active = activity change below about -30%; note: % is set by controls: 0 for no effect and ±100 for the full control effect
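Allosteric or orthosteric antagonism assessed as attenuation of the calcium response to EC80 dopamine, added 180 s after compound, in induced HEK293 Trex D1 cells loaded with no-wash calcium dye.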
TRHR agonist = activates the human TRH receptor | P34981 | TRHR cells, calcium flux fluo-8, FDSS agonist mode | activation, % at 2 µM | hit rate 0.18% among 360,000 | AID 493084; note: 0% is about no effect
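Steps: seed TRHR cells overnight; add fluo-8 no-wash Ca dye, RT 30 min–1.5 h; record 10 s baseline; pin-transfer compounds; monitor fluorescence 1 cycle/s for the agonist window. Calcium increases flag candidate agonists.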
D1 agonist = activates the human D1 dopamine receptor; P21728; HEK293 T-REx D1 cells, calcium flux, agonist mode; activation, % at 2 µM; hit rate 1% among 360,000; note: 0% is about no effect
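Tetracycline-induced HEK293 TREx D1 cells, force-coupled to calcium signalling, were dye-loaded with a no-wash calcium kit. Compound was pin-added after a 10 s baseline. Fluorescence was read kinetically at 1 cycle/s for 180 s, with calcium rises flagged as agonism.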
* = called active by the depositor; ? = inconclusive; . = not tested or not shown. Cut-off read from the data, not from the text of the source, unless noted: active = activation above about 30%; inactive = the rest.

SMILES	TRHR enhancer	D1 potentiator	USP1 inh	D1 antagonist	TRHR agonist	D1 agonist
COc1ccc(CN2C(=O)NC(=O)/C(=C/c3ccc(OC)c(OC)c3OC)C2=O)cc1	7.4	-1.6	-6.4%	-34.7*	-1.4	6.9
CCC1(CC)C(=O)N(Cc2ccccc2)C(=O)N(Cc2ccccc2)C1=O	-2.0	-6.9	-5.8%	-18.8	0.6	2.6
COc1ccc(CN2CCN(C(=O)Cc3ccccc3)CC2)cc1OC	.	.	-9.5%	.	.	.
NCCc1c[nH]c2ccc(F)cc12	-2.1	-3.4	.	-30.2*	0.4	0.8
COc1cccc2c1C(=O)c1c(O)c3c(c(O)c1C2=O)CC(O)(C(C)=NO)CC3OC1CC(N)C(O)C(C)O1 (stereo unspecified)	.	.	25.1µM*	.	.	.
O=c1c(O)c(-c2ccc(O)c(O)c2)oc2cc(O)cc(O)c12	62.6*	-3.1	?	34.5	5.9	3.2
Cc1nc2ccccc2c2c1C(=O)N(Cc1cccnc1)C2=O	-6.6	-3.8	?	-18.5	0.7	1.5
c1ccc(CNCCc2c[nH]c3ccccc23)cc1	-5.6	-2.4	-19.9%	-5.5	1.2	10.3
CCC1(O)C(=O)OCc2c1cc1n(c2=O)Cc2cc3c(N)cccc3nc2-1 (stereo unspecified)	.	.	-12.6%	.	.	.
COc1ccc(S(=O)(=O)N(CC(=O)NCc2ccccc2OC)c2ccc(C)cc2)cc1	-2.8	-6.9	?	-5.4	0.8	4.3
C/C=C(\C)C(=O)OC1C(C)=C2C(C1OC(=O)CCCCC)C(C)(OC(C)=O)CC(OC(=O)CCC)C1(O)C2OC(=O)C1(C)O (stereo unspecified)	-8.4	-10.1	.	-30.6*	19.1	109.2*
CC12CN3CC(C)(CN(C1)C3c1cccnc1)C2=O (stereo unspecified)	0.8	-5.8	-12.9%	14.9	-0.1	1.8
C(CCc1nn[nH]n1)CCc1nn[nH]n1	4.8	-2.2	-10.6%	-37.2*	-0.8	5.4
CCC1C2Cc3ccc(O)cc3C1(CC)CCN2C (stereo unspecified)	.	.	-3.8%	.	.	.
CCc1ccccc1N1C(=O)/C(=C/c2ccc(N3CCN(C)CC3)o2)C(=O)NC1=S	11.8	-4.3	?	2.0	16.7	70.8*
Cc1ccc(-n2c(/C=C/c3cccs3)nc3ccccc3c2=O)cc1C	-15.6	2.2	-21.2%	-6.5	-0.2	2.2
O=C1NC(=O)N(c2ccc3c(c2)OCO3)C(=O)/C1=C\c1ccc(N2CCCCC2)o1	-0.5	-1.5	-23.8%	-0.4	17.2	49.7*
CCCCn1c(O)c(/C(C)=N/NC(=O)Nc2ccccc2)c(=O)[nH]c1=O	35.1*	-8.3	-15.1%	0.0	0.1	0.1
O=c1cc(C(F)(F)F)c2cc3c4c(c2o1)CCCN4CCC3	5.8	-8.0	375.3%	-64.6*	239.6*	329.5*
O=c1[nH]c(=S)n(-c2ccc(Br)cc2)c(O)c1C=Nc1ccc(N2CCOCC2)cc1	21.7	5.5	31.6µM*	0.7	-0.3	27.5
c1cc(C2N3CCCN2CC3)ccn1 (stereo unspecified)	4.8	8.6	2.6%	-44.3*	-0.6	3.2
C=C1C2C[C@H](O)C(C)(C)[C@@]2(O)[C@H](O)C[C@]23C[C@@](C)(O)[C@H](CC[C@H]12)[C@H]3OC(C)=O (stereo partly specified)	1.1	-2.6	16.6%	-34.0*	-0.2	0.4
CC/C(=C\C=C\[C@@H]1C=C[C@@H]2CCC[C@H]2[C@@H]1C(=O)c1ccc[nH]1)[C@@H]1O[C@@H]([C@@H](C)C(=O)O)CC[C@@H]1C	-11.5	-7.4	?	-59.7*	10.3	28.8
CCc1ccc(OCC(=O)N2CCN(CCc3ccccn3)CC2)cc1	-1.8	0.7	?	3.9	0.2	-1.3
Oc1ccc(Cl)cc1CN1CCN(Cc2ccccc2)CC1	31.2*	-8.2	-15.0%	-2.6	0.7	2.8
SMILES	TRHR enhancer	D1 potentiator	USP1 inh	D1 antagonist	TRHR agonist	D1 agonist
CCC(=NCCCN(CC)CC)c1c(O)n(-c2ccccc2)c(=O)[nH]c1=O	-2.2	-2.4	-11.6%	-32.5*	0.3	1.2
COc1ccccc1-c1nn2c(=O)cc(CN3CCN(C(=O)COc4ccccc4Cl)CC3)nc2s1	-1.6	-0.3	-9.1%	-0.5	-0.7	1.2
Cc1ccc2scc(N3CCN(C)CC3)c(=O)c2c1	3.1	1.6	7.5%	19.0	-0.8	3.6
CCCCn1c(O)c(C(=O)/C=C/c2c[nH]c3ccccc23)c(=O)[nH]c1=O	8.7	-4.1	25.1µM*	0.9	-0.1	0.6
CC(C)Sc1nnc([C@@H](N)Cc2ccccc2)o1	10.3	-2.3	-11.9%	-10.8	-1.1	75.5*
Cc1ccccc1N1C(=O)NC(=O)/C(=C/c2ccc(N3CCOCC3)o2)C1=O	-5.0	-0.9	25.1µM*	-0.9	8.4	14.5
Cc1ccc(-n2c(/C=C/c3cccc4ccccc34)nc3ccccc3c2=O)cc1	16.2	-2.8	-7.1%	-6.0	0.5	4.1
COc1ccc(-n2c(/C=C\c3ccccc3F)nc3ccccc3c2=O)c(OC)c1	2.5	4.7	-21.1%	7.6	0.0	0.2
C=CCn1c(O)c(C=Nc2ccc(F)cc2)c(=O)[nH]c1=O	-0.2	-11.0	-2.3%	-10.1	-0.2	-0.6
O=C(CCc1nc(C2=CCN(Cc3cccc(Cl)c3)CC2)no1)Nc1ccccc1F	-1.6	1.9	-17.2%	-5.6	0.1	5.8
Cc1c2ccncc2c(C)c2c1[nH]c1ccccc12	-11.1	-1.7	-27.7%	-23.7	24.7	32.9*
N=C1SCC(=O)N1Cc1ccccc1	-5.6	-3.9	-18.6%	-31.1*	0.1	3.4
O=C(Nc1ccc2c(c1)OCO2)c1cccn(Cc2cccc([N+](=O)[O-])c2)c1=O	0.6	-2.2	-10.6%	.	0.2	-3.8
N#Cc1ccccc1NC(=O)c1cccn(Cc2ccccc2)c1=O	-1.5	1.1	-27.1%	.	0.3	-0.8
O=C(Nc1ccccc1F)OC1CN2CCC1CC2 (stereo unspecified)	4.4	1.8	-7.9%	7.3	0.3	1.8
CCCCCCCCCCCCCCCC[N+](C)(C)C	-15.4	-6.3	-22.0%	-24.3	0.0	30.9*
Nc1c(C(=O)NCCN2CCOCC2)c2nc3ccccc3nc2n1Cc1ccco1	-4.1	-2.9	-8.4%	-41.6*	2.2	4.3
CCOc1ccc(CN(CCc2ccc3c(c2)OCO3)Cc2cccc(Br)c2)cc1	-0.5	-0.6	12.8%	-12.8	-1.0	3.6
O=C(Cc1ccccc1)N1CCN(Cc2ccc(Cl)cc2)CC1	.	.	-13.8%	.	.	.

High-throughput results (PubChem)
